Results reported in the supplement of paper PMC10849652.
Of roughly 8,800 targets only a part is listed; those with a hit were picked by preference. About 0.5% of all pairs of compound and target were hits.

Each target was assayed with COc1cc(Nc2ncc3c(n2)-c2ccc(Cl)cc2C(c2c(F)cccc2OC)=NC3)ccc1C(=O)O [alisertib] (assay: log2 fold change, soluble protein after heating vs DMSO (PISA); higher = thermal stabilisation; K562 lysate, 10 uM; active = over 0.2 and 3.5 SD of the protein, either way, in both replicates (recomputed)).
Procedure, shortened: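 A 30 min treatment with 10 μM compound was applied to crude K562 extract at 1 mg/mL protein in PBS pH 7.4 with 1 mM MgCl2. Heating for 3 min spanned 48°C-58°C, after which aliquots were pooled, adjusted to 0.5% NP-40 at 4°C and spun at 21,000xg for 90 min. TMTpro 16plex LC-MS/MS of the supernatant, with channel sums equalised, gave values recorded as log-two fold change in thermal stability against solvent controls, from duplicates.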

Sequence of UniProt Q9Y6D0 (Q9Y6D0 whole entry, looked up): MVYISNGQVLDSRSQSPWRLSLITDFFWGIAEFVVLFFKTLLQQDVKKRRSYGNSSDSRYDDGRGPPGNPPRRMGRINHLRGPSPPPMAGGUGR
Sequence of UniProt Q9UPW6 (Q9UPW6 whole entry, looked up): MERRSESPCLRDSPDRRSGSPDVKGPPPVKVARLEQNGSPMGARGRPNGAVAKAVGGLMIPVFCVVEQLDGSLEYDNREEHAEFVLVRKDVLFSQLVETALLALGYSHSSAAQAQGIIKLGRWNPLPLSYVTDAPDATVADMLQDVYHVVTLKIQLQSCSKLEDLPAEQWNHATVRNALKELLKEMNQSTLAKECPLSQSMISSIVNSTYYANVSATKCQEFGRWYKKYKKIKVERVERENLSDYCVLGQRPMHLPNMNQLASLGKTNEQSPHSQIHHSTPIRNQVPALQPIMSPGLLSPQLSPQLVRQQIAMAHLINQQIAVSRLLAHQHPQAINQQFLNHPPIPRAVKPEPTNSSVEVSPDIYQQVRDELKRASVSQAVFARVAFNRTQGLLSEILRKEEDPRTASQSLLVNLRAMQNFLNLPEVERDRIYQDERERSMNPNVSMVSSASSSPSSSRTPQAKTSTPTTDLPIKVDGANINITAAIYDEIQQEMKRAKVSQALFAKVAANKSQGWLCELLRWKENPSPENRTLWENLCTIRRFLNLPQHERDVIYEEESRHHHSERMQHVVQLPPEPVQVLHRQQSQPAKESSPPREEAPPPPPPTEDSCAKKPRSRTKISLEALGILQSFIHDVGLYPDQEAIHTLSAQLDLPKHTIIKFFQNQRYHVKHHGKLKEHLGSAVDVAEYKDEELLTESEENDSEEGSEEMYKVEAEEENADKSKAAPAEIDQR
Sequence of UniProt Q7L0Q8 (Q7L0Q8 whole entry, looked up): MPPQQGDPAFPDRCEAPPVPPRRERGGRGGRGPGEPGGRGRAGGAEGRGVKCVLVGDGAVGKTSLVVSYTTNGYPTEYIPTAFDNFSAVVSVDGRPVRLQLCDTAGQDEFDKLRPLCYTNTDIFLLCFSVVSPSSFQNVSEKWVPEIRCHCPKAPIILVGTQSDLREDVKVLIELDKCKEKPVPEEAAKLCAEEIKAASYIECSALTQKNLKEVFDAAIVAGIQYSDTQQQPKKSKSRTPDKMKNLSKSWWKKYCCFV
Sequence of UniProt Q9BWG6 (Q9BWG6 whole entry, looked up): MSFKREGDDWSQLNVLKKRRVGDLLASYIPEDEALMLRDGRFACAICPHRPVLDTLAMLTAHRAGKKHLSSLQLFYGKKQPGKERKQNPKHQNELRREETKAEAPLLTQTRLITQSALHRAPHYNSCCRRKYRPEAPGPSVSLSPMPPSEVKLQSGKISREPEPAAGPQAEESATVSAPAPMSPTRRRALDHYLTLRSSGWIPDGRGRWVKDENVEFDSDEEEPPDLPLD
Sequence of UniProt Q96LT9 (Q96LT9 whole entry, looked up): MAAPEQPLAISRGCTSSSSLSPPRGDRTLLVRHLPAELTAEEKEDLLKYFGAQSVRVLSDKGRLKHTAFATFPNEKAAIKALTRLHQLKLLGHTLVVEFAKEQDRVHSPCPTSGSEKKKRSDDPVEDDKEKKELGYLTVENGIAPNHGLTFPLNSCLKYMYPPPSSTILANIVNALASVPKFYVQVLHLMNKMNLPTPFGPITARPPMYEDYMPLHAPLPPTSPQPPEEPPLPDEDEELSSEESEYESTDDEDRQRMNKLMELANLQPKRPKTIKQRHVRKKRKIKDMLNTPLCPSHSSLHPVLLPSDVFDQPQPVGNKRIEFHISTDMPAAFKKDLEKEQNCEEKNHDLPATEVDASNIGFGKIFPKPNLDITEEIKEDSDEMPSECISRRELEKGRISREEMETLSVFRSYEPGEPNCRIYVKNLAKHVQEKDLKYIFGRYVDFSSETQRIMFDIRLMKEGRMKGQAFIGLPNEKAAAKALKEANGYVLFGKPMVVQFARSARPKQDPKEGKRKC
Sequence of UniProt O94761 (O94761 whole entry, looked up): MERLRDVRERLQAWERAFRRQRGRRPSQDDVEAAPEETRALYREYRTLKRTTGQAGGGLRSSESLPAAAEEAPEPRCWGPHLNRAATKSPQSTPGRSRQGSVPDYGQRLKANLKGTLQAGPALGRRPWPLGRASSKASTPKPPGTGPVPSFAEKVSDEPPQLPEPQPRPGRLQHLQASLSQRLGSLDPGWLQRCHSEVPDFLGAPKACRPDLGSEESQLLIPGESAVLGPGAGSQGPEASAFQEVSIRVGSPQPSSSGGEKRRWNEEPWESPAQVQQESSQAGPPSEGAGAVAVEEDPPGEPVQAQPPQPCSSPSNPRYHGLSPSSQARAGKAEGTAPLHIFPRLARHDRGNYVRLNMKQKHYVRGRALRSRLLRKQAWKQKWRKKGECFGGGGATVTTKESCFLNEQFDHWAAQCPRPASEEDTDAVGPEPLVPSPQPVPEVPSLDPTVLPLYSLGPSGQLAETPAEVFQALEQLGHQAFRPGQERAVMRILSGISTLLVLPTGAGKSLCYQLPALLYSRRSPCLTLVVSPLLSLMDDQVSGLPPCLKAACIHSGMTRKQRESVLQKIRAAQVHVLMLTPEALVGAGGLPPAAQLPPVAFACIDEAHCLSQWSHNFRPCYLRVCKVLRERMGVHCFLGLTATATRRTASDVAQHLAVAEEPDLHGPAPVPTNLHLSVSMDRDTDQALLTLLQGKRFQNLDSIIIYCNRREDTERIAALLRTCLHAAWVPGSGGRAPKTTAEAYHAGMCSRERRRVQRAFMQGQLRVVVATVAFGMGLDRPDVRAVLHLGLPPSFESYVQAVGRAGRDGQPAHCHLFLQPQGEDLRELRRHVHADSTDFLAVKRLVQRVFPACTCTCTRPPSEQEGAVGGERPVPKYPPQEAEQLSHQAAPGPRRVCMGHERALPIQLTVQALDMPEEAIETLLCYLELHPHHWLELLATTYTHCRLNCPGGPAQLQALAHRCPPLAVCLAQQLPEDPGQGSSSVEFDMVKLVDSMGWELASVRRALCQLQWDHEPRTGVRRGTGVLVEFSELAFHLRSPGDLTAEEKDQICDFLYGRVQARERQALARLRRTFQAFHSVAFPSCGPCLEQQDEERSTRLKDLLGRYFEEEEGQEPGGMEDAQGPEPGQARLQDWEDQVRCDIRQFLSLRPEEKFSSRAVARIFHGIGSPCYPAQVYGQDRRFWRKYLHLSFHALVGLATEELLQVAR
Sequence of UniProt P19793 (P19793 whole entry, looked up): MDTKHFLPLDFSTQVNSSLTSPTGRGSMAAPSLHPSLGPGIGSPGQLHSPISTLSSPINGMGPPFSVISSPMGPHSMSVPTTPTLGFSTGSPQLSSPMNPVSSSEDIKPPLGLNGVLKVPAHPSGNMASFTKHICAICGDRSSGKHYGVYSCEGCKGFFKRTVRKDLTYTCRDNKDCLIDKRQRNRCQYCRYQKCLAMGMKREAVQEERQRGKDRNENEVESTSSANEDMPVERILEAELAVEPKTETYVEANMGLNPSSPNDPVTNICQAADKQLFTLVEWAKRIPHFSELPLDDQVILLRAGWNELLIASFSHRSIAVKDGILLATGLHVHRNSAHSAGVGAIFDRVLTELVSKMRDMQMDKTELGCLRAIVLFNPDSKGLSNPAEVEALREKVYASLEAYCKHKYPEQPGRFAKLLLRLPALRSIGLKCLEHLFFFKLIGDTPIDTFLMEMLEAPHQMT
Sequence of UniProt Q96K19 (Q96K19 whole entry, looked up): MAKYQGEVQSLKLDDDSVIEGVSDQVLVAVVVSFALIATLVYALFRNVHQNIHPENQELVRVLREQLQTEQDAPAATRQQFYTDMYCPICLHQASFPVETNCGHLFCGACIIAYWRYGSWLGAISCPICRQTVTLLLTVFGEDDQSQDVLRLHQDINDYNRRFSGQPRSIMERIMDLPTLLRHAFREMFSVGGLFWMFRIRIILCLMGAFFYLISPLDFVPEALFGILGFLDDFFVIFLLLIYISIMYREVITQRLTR
Sequence of UniProt Q9Y644 (Q9Y644 whole entry, looked up): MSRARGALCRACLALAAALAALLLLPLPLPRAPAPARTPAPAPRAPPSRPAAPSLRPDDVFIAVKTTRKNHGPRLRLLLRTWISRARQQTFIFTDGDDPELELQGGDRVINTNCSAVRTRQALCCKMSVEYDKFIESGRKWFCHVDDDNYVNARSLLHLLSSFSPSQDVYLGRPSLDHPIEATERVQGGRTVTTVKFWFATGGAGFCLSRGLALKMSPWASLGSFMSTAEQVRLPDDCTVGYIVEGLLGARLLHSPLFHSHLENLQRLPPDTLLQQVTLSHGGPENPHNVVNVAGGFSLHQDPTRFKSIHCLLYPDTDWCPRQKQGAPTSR
Sequence of UniProt O75943 (O75943 whole entry, looked up): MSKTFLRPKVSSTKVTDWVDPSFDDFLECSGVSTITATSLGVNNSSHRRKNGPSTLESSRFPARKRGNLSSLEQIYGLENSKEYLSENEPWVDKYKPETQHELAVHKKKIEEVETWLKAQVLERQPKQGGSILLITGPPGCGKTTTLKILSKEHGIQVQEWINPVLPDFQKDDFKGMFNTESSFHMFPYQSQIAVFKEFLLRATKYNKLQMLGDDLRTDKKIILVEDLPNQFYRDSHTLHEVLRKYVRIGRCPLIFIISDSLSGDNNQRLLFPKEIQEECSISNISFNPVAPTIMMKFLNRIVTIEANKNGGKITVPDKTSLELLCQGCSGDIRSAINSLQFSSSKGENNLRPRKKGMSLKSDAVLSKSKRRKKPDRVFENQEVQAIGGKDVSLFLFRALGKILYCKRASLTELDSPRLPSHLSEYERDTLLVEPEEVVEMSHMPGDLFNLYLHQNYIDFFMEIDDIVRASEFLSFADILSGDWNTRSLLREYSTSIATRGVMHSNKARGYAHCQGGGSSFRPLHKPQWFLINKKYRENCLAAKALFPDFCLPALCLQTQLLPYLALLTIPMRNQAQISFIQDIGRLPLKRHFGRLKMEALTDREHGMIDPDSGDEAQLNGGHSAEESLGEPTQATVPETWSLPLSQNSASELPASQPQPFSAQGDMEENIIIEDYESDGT
Sequence of UniProt Q9Y225 (Q9Y225 whole entry, looked up): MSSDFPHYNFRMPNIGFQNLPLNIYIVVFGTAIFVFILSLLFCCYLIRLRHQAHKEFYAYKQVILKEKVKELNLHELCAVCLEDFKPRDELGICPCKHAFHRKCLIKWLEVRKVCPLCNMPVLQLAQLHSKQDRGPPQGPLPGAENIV

log2 fold change, inactive:
RUFY2 isoform 1 (UniProt Q8WXA3) 0.003
RXRA (UniProt P19793) -0.117
SATB2 (UniProt Q9UPW6) 0.024
SERAC1 (UniProt Q96JX3) -0.412
QSER1, A0A3B3IRW6 0.025
RPS6KA5 (UniProt O75582) 0.041
RHOU (UniProt Q7L0Q8) -0.014
RNF2 (UniProt Q99496) -0.125
RAD17 (UniProt O75943) 0.029
RFWD3 (UniProt Q6PCD5) 0.114
RNF24 isoform 2 (UniProt Q9Y225) -0.113
SELENOK (UniProt Q9Y6D0) -0.018
RNF170 (UniProt Q96K19) 0.055
SCNM1 (UniProt Q9BWG6) 0.035
RAD54L (UniProt Q92698) -0.022
RBBP7 (UniProt C9J7L0) 0.089
RFNG (UniProt Q9Y644) -0.003
RNPC3 (UniProt Q96LT9) 0.118
RECQL4 (UniProt O94761) 0.028
RNASEH2B, A0A1B0GUE7 0.04
RDH11 (UniProt Q8TC12) -0.009
RBM45 (UniProt Q8IUH3) -0.136
